Out of some 5,500 compounds screened, about 2,000 (36%) were called active. Inconclusive results (about 18%) are left out. Cut-off read from the data, not from the text of the source: active = normalized growth mostly below about 0.91 (no sharp cut-off); inconclusive = no clear call, values can overlap the other calls; inactive = mostly above about 0.92. Some of the results follow.
Assay: chemical genetic growth profiling, strain panel (AID 1159580);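 note: tested at 20 µM; growth read once vehicle control cultures reached saturation at 30 °C; 1 = growth at the plate median or of vehicle wells; lower values mean less growth of the strain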
Conditions: growth OD

Measured: normalized growth

Cc1cc(O)c(C=O)c2c1C(=O)Oc1c(COC(=O)/C=C/C(=O)O)c(O)c(C(=O)O)c(C)c1O2
inactive: S. cerevisiae deletion strains, locus YJR043C, strain POL32, stronger effect = lower value 0.954 | S. cerevisiae deletion strains, locus YJR066W, strain TOR1, stronger effect = lower value 0.931 | S. cerevisiae deletion strains, locus YJR075W, strain HOC1, stronger effect = lower value 0.962 | S. cerevisiae deletion strains, locus YKL009W, strain mrt4, stronger effect = lower value 0.974 | S. cerevisiae deletion strains, locus YKL068W, stronger effect = lower value 0.993 | S. cerevisiae deletion strains, locus YKL085W, strain MDH1 (second series), stronger effect = lower value 0.991 | S. cerevisiae deletion strains, locus YKL085W, strain MDH1, stronger effect = lower value 0.991 | S. cerevisiae deletion strains, locus YKL160W, strain elf1, stronger effect = lower value 0.992 | S. cerevisiae deletion strains, locus YKR001C, strain vps1, stronger effect = lower value 0.921 | S. cerevisiae deletion strains, locus YKR026C, strain gcn3, stronger effect = lower value 0.985 | S. cerevisiae deletion strains, locus YKR091W, strain srl3, stronger effect = lower value 1.01 | S. cerevisiae deletion strains, locus YLL026W, stronger effect = lower value 1.01 | S. cerevisiae deletion strains, locus YLL041C, strain sdh2, stronger effect = lower value 1 | S. cerevisiae deletion strains, locus YLR027C, strain aat2, stronger effect = lower value 0.982 | S. cerevisiae deletion strains, locus YLR039C, strain RIC1, stronger effect = lower value 0.933 | S. cerevisiae deletion strains, locus YLR058C, strain SHM2, stronger effect = lower value 0.937 | S. cerevisiae deletion strains, locus YLR102C, strain apc9, stronger effect = lower value 0.991 | S. cerevisiae deletion strains, locus YLR113W, strain HOG1, stronger effect = lower value 0.984 | S. cerevisiae deletion strains, locus YLR221C, strain rsa3, stronger effect = lower value 0.946 | S. cerevisiae deletion strains, locus YLR258W, strain gsy2, stronger effect = lower value 0.987 | S. cerevisiae deletion strains, locus YLR262C, strain YPT6 (second series), stronger effect = lower value 0.877 | S. cerevisiae deletion strains, locus YLR262C, strain YPT6, stronger effect = lower value 0.936 | S. cerevisiae deletion strains, locus YLR268W, strain sec22, stronger effect = lower value 0.924 | S. cerevisiae deletion strains, locus YLR320W, strain mms22, stronger effect = lower value 0.959 | S. cerevisiae deletion strains, locus YLR330W, strain CHS5, stronger effect = lower value 0.971 | S. cerevisiae deletion strains, locus YLR342W, strain FKS1 (second series), stronger effect = lower value 0.98 | S. cerevisiae deletion strains, locus YLR342W, strain FKS1, stronger effect = lower value 0.968 | S. cerevisiae deletion strains, locus YLR370C, strain arc18, stronger effect = lower value 0.967 | S. cerevisiae deletion strains, locus YLR371W, strain rom2, stronger effect = lower value 0.943 | S. cerevisiae deletion strains, locus YLR384C, strain iki3, stronger effect = lower value 0.996 | S. cerevisiae deletion strains, locus YLR418C, strain cdc73, stronger effect = lower value 0.883 | S. cerevisiae deletion strains, locus YML016C, strain PPZ1, stronger effect = lower value 0.957 | S. cerevisiae deletion strains, locus YML032C, strain rad52, stronger effect = lower value 1.01 | S. cerevisiae deletion strains, locus YML120C, strain ndi1, stronger effect = lower value 1 | S. cerevisiae deletion strains, locus YML124C, strain tub3, stronger effect = lower value 0.996 | S. cerevisiae deletion strains, locus YMR078C, strain ctf18, stronger effect = lower value 0.986 | S. cerevisiae deletion strains, locus YMR125W, strain sto1, stronger effect = lower value 1.08 | S. cerevisiae deletion strains, locus YMR129W, stronger effect = lower value 1.01 | S. cerevisiae deletion strains, locus YMR205C, strain PFK2, stronger effect = lower value 0.998 | S. cerevisiae deletion strains, locus YMR223W, strain ubp8, stronger effect = lower value 0.961 | S. cerevisiae deletion strains, locus YMR231W, strain pep5, stronger effect = lower value 0.94 | S. cerevisiae deletion strains, locus YMR307W, strain GAS1, stronger effect = lower value 0.72 | S. cerevisiae deletion strains, locus YNL067W, strain RPL9B, stronger effect = lower value 0.92 | S. cerevisiae deletion strains, locus YNL071W, strain lat1, stronger effect = lower value 1 | S. cerevisiae deletion strains, locus YNL183C, strain NPR1, stronger effect = lower value 0.931 | S. cerevisiae deletion strains, locus YNL233W, strain BNI4, stronger effect = lower value 0.967 | S. cerevisiae deletion strains, locus YNL248C, strain rpa49, stronger effect = lower value 1.01 | S. cerevisiae deletion strains, locus YNL250W, strain rad50, stronger effect = lower value 0.956 | S. cerevisiae deletion strains, locus YNL271C, strain bni1, stronger effect = lower value 0.954 | S. cerevisiae deletion strains, locus YNL298W, strain CLA4, stronger effect = lower value 0.966 | S. cerevisiae deletion strains, locus YNL307C, strain MCK1, stronger effect = lower value 0.98 | S. cerevisiae deletion strains, locus YNL322C, strain KRE1 (second series), stronger effect = lower value 1.04 | S. cerevisiae deletion strains, locus YNR049C, strain mso1, stronger effect = lower value 0.995 | S. cerevisiae deletion strains, locus YNR052C, strain pop2, stronger effect = lower value 0.963 | S. cerevisiae deletion strains, locus YOL012C, strain htz1 0.751 | S. cerevisiae deletion strains, locus YOL147C, strain pex11, stronger effect = lower value 0.994 | S. cerevisiae deletion strains, locus YOR001W, strain rrp6, stronger effect = lower value 0.961 | S. cerevisiae deletion strains, locus YOR061W, strain CKA2, stronger effect = lower value 0.95 | S. cerevisiae deletion strains, locus YOR069W, strain VPS5, stronger effect = lower value 0.976 | S. cerevisiae deletion strains, locus YOR070C, strain gyp1, stronger effect = lower value 0.988 | S. cerevisiae deletion strains, locus YOR080W, strain dia2, stronger effect = lower value 1.02 | S. cerevisiae deletion strains, locus YOR083W, strain WHI5, stronger effect = lower value 0.937 | S. cerevisiae deletion strains, locus YOR136W, strain idh2, stronger effect = lower value 0.988 | S. cerevisiae deletion strains, locus YOR144C, strain elg1, stronger effect = lower value 0.993 | S. cerevisiae deletion strains, locus YOR184W, strain ser1, stronger effect = lower value 0.946 | S. cerevisiae deletion strains, locus YOR231W, strain MKK1, stronger effect = lower value 0.953 | S. cerevisiae deletion strains, locus YOR265W, strain rbl2, stronger effect = lower value 0.964 | S. cerevisiae deletion strains, locus YOR290C, strain snf2, stronger effect = lower value 0.869 | S. cerevisiae deletion strains, locus YOR316C, strain cot1, stronger effect = lower value 0.989 | S. cerevisiae deletion strains, locus YPL078C, strain atp4, stronger effect = lower value 0.925 | S. cerevisiae deletion strains, locus YPL106C, strain sse1, stronger effect = lower value 0.942 | S. cerevisiae deletion strains, locus YPL240C, strain hsp82, stronger effect = lower value 1.01 | S. cerevisiae deletion strains, locus YPL256C, strain CLN2, stronger effect = lower value 1.01 | S. cerevisiae deletion strains, locus YPR119W, strain clb2, stronger effect = lower value 0.991 | S. cerevisiae deletion strains, locus YPR141C, strain kar3, stronger effect = lower value 0.96 | S. cerevisiae deletion strains, locus YPR163C, strain tif3, stronger effect = lower value 0.987 | S. cerevisiae deletion strains, locus YPR167C, strain met16, stronger effect = lower value 0.998 | S. cerevisiae deletion strains, strain wtn01, stronger effect = lower value 0.945
active: S. cerevisiae deletion strains, locus YLL001W, strain dnm1, stronger effect = lower value 0.888 | S. cerevisiae deletion strains, locus YLR357W, strain rsc2, stronger effect = lower value 0.841 | S. cerevisiae deletion strains, locus YMR058W, strain fet3, stronger effect = lower value 0.311 | S. cerevisiae deletion strains, locus YNL209W, strain ssb2, stronger effect = lower value 0.804 | S. cerevisiae deletion strains, locus YOR106W, strain vam3, stronger effect = lower value 0.709 | S. cerevisiae deletion strains, locus YOR270C, strain vph1, stronger effect = lower value 0.503 | S. cerevisiae deletion strains, locus YPL051W, strain arl3, stronger effect = lower value 0.831 | S. cerevisiae strains, strain wild type, stronger effect = lower value 0.874
